Drawing on PubChem BioAssay (NCI), this text covers growth for six molecules.

Each structure is given as a SMILES string. Where “and” joins values, the source holds several entries; their conditions need not be identical. Identical values can stand only once. This is part of a sample that, as a whole, favours compounds with a hit. Of some 83,000 tested, about 20% had one in any assay.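 Interpretation: 100, growth as untreated; towards 0, rising growth inhibition; 0, no net growth; 0 to -100, cell death. Compounds scoring below 10 were considered active.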 A number with no mark means an inactive call. Calls of active or inactive are those of the source.

Common to all, as to test: NCI-60 one-dose screen, 48 h (100 = growth as untreated, 0 = no growth, -100 = all killed)
Settings in all cases: 10 µM unless noted

Assay [1] relates to HCT-15 colon.
Assay [2] has as its system HT29 colon.
Assay [3] relates to SNB-75 CNS.
The test system of assay [4] is SNB-19 CNS.
For assay [5], the system named is U251 CNS.
Assay [6] deals with PC-3 prostate.
For assay [7], the system named is SK-MEL-5 melanoma.
Assay [8] deals with UACC-62 melanoma.
Assay [9] concerns LOX IMVI melanoma.
For assay [10], the system named is SK-MEL-28 melanoma.
Assay [11] relates to SK-MEL-2 melanoma.
The subject of assay [12] is EKVX NSCLC.
Assay [13] relates to SN12C renal.
Assay [14] deals with TK-10 renal.
Assay [15] deals with ACHN renal.
In assay [16] the test system is CAKI-1 renal.
The subject of assay [17] is A498 renal.
In assay [18] the test system is CCRF-CEM leukemia.
Assay [19] relates to MOLT-4 leukemia.
Assay [20] deals with UO-31 renal.

As for `COc1ccc(-c2ccccc2)cc1-c1c(Nc2cc(Cl)cc(Cl)c2O)c(=O)c1=O`, the growth in assay [1] was 10.2%; in [2], 44.6%; in [3], -8.42% (active); in [4], 10.9%; in [5], 6.59% (active); in [6] it was 12.5%. Further, the growth was -40.7% (active) in assay [7]; 10.6% in [8]; 7.28% (active) in [9]; 20% in assay [10]; -26.5% (active) in assay [11]; 10.2% in assay [12]. Also, the growth in [13] is 6.31% (active); in assay [14], 12.8%; in assay [15], 3.24% (active); in assay [16] it was -12.6% (active); in assay [17] it was -17.6% (active); in assay [18], 19.5%. For the same molecule, the growth in [19] is 13.2%.
As to `O=C(Nc1ncc(Cc2cccc(C(F)(F)F)c2)s1)c1ccc2c(c1)OCCO2`, the growth is 8.27% (active) in assay [1]; 4.83% (active) in assay [2]; 25.5% in assay [3]; 42.9% in [4]; 16.7% in assay [5]; 28.3% in [6]. For the same molecule, the growth in assay [7] is -21.5% (active); in [8], 39.9%; in assay [9], 40.8%; in assay [10], 73.1%; in assay [11], 40.1%; in assay [12], 30.7%. Also, the growth in assay [13] was 35.3%; in [14], 44.9%; in assay [15] it was 29.8%; in assay [16], 24.6%; in assay [17] it was -2.08% (active); in assay [18], 17.8%. Further, the growth in assay [19] is 9.32% (active).
For the molecule `Nc1nc(Cl)nc2c1ncn2C1OC(CO)C(O)C1O` (stereo unspecified), the growth was 60.8% and 68.4% in assay [1]; 105% and 87.7% in assay [2]; 105% and 91.5% in assay [3]; 52% and 53.5% in assay [4]; 74.6% and 64.1% in [5]; 65.6% and 67.5% in assay [6]. Further, the growth in assay [7] was 67.6% and 52.4%; in [8], 90.1% and 80.5%; in assay [9], 88.7% and 66.6%; in assay [10], 64.6% and 75.2%; in [11], 82.9%; in assay [12], 102% and 110%. The growth in assay [13] was 30.2% and 28.3%; in [20], 25.1% and 13%; in assay [14] it was 82.4% and 87.6%; in assay [17] it was 96.6%; in assay [19], 2.75% (active) and 3.08% (active).
For the molecule `C/C=C(\C)C(=O)N[C@H]1CC[C@]2(C)C3CC[C@@]4(C)C(CC[C@@H]4C(C)N(C)C)C3CCC2[C@H]1OC(C)=O` (stereo partly specified), the growth is -78.4% (active) in assay [1]; -68.4% (active) in assay [2]; -50% (active) in [3]; -58.7% (active) in assay [4]; -66.1% (active) in [5]; 0.354% (active) in assay [6]. Besides, the growth was -100% (active) in assay [7]; -51.7% (active) in [8]; -78.8% (active) in [9]; -97.5% (active) in assay [10]; -32.7% (active) in assay [11]; -11.3% (active) in [12]. For the same molecule, the growth in [13] was -3.57% (active); in [14] it was -48.3% (active); in assay [15], -65.1% (active); in assay [16] it was -43.3% (active); in assay [17], -32.9% (active); in [19] it was 11.2%.
Take `Cc1nn(-c2nc(-c3cc4ccccc4oc3=O)cs2)c(C)c1N=Nc1ccccc1`: the growth was 106% in assay [1]; 103% in assay [2]; 89.4% in [3]; 101% in assay [4]; 88.8% in assay [5]; 106% in assay [6]. For the same molecule, the growth in assay [7] was 101%; in assay [8], 86.6%; in [9], 96.7%; in [10], 108%; in assay [11], 113%; in assay [12], 99.8%. Moreover, the growth in [13] was 103%; in assay [14], 112%; in [15], 108%; in assay [16], 89.2%; in assay [17] it was 100%; in assay [18], 105%. In assay [19], the growth was 100%.
In the case of `O=C(O)C1C2CCC1C(O)C2` (stereo unspecified), the growth in assay [1] was 106% and 103%; in [2] it was 102%; in assay [3], 101% and 92.9%; in assay [4], 102% and 108%; in assay [5] it was 94.6% and 99.6%; in assay [6] it was 110% and 95.9%. The growth in assay [7] was 101% and 110%; in assay [8] it was 110% and 108%; in [9], 95.4% and 95.5%; in assay [10], 104% and 110%; in assay [11], 97.7% and 95.5%; in [12], 110%. Besides, the growth in [13] is 104% and 102%; in [14], 93.1% and 98.2%; in [15], 106% and 104%; in assay [16], 100% and 98.3%; in assay [17], 116% and 113%; in [18], 101% and 93.9%. Moreover, the growth in [19] was 93.6% and 93.5%.
